# In PubChem BioAssay (Tox21):
# Values without a mark were called inactive. Records with an inconclusive call do not appear. A call without a number means that no potency is given here. The source made the active and inactive calls. Unless noted, calls come from the whole dose curve; as a rule, active = well fitted curve in the direction sought with a large enough effect in the repeat runs; inconclusive = weak or mixed curves; inactive = no such curve, though single readings can be large; an effect the other way counts as inactive or inconclusive.
# Experiments:
# [1] = A CellTox Green Cytotoxicity Assay to monitor cytotoxicity in HepG2 cells - 0 hour (AID 1224882); note: nearly all actives have a fitted effect of over 35% in size
# Summary of the method: (§1)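 First, HepG2 cells (600/well) mixed with reagent were plated; second, after 5 h at 37 C they received compounds via pintool; third, fluorescence was measured at 0 h through 40 h at 8 h intervals.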
# [2] = A CellTox Green Cytotoxicity Assay to monitor cytotoxicity in HepG2 cells - 32 hour (AID 1224883); note: nearly all actives have a fitted effect of over 50% in size
# Summary of the method: as §1
# [3] = A CellTox Green Cytotoxicity Assay to monitor cytotoxicity in HEK293 cells - 8 hour (AID 1224884); note: nearly all actives have a fitted effect of over 35% in size
# Summary of the method: (§2)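 Dead-cell fluorescence measured kinetically: asymmetric cyanine dye, HEK293, 600 cells/well, 5 h settle, 23 nL cpd/DMSO, 37 C, reads 0–40 h every 8 h.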
# [4] = qHTS RealTime-Glo MT Cell Viability Assay in HepG2 cells - 16 hour (AID 1224885); note: nearly all actives have a fitted effect of over 50% in size
# Summary of the method: (§3)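 Viability was tracked continuously by NanoLuc luminescence from prosubstrate reduced by living HepG2 cells, at successive time points over 40 h of compound exposure. Cells with reagent were preincubated 5 h at 37 °C before compound addition.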
# [5] = qHTS RealTime-Glo MT Cell Viability Assay in HEK293 cells - 24 hour (AID 1224886); note: top concentration of the series differs between compounds; nearly all actives have a fitted effect of over 50% in size
# Summary of the method: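 Viability tracked continuously by luminescence as live cells reduce a prosubstrate for NanoLuc; HEK293 cells preincubated 5 h, compound-treated at 37 C, and read at 0, 8, 16, 24, 32 and 40 h.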
# [6] = qHTS RealTime-Glo MT Cell Viability Assay in HEK293 cells - 8 hour (AID 1224887); note: nearly all actives have a fitted effect of over 50% in size; note: potency is the fitted concentration of half-maximal effect; for activity change, negative = cytotoxicity: top concentration of the series differs between compounds
# Summary of the method: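 600 HEK293 cells per well, dispensed already mixed with RealTime-Glo MT reagents. Compound dosing came 5 h later. The same wells were read for luminescence at 0, 8, 16, 24, 32 and 40 h of exposure at 37 C.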
# [7] = A CellTox Green Cytotoxicity Assay to monitor cytotoxicity in HEK293 cells - 16 hour (AID 1224888); note: nearly all actives have a fitted effect of over 35% in size
# Summary of the method: as §2
# [8] = qHTS RealTime-Glo MT Cell Viability Assay in HepG2 cells - 0 hour (AID 1224889); note: nearly all actives have a fitted effect of over 50% in size
# Summary of the method: as §3
# [9] = A CellTox Green Cytotoxicity Assay to monitor cytotoxicity in HepG2 cells - 8 hour (AID 1224890); note: nearly all actives have a fitted effect of over 45% in size
# Summary of the method: as §1
# [10] = qHTS assay to identify small molecule antagonists of the estrogen receptor alpha (ER-alpha) signaling pathway using the BG1 cell line in the presence of 0.1 nM 17-beta-estradiol - cell viability counter screen (AID 1259241); note: nearly all actives have a fitted effect of over 40% in size
# Summary of the method: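 Live-cell protease activity (CellTiter-Fluor fluorescence, 30 min) was read in the same wells after VM7Luc4E2 cells had been exposed to compounds with 0.1 nM 17beta-estradiol for 22 hr at 37C.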
# [11] = qHTS assay to identify small molecule antagonists of the androgen receptor (AR) signaling pathway using the MDA cell line in the presence of 0.5 nM R1881 - cell viability counter screen (AID 1259242); note: nearly all actives have a fitted effect of over 45% in size
# Summary of the method: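 qHTS format. MDA-kb2 (MMTV-luc, AR/GR responsive) + cpd + 0.5 nM R1881 final, 16 hr 37C/0% CO2 → CellTiter-Fluor 30 min → fluorescence intensity.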
# [12] = molecular target: Estrogen receptor (Homo sapiens) (UniProt P03372); assay: qHTS assay to identify small molecule antagonists of the estrogen receptor alpha (ER-alpha) signaling pathway using the BG1 cell line in the presence of 0.1 nM 17-beta-estradiol (AID 1259244); note: nearly all actives have a fitted effect of over 50% in size
# Summary of the method: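 Reporter is a stably transfected luciferase under four estrogen responsive elements in VM7Luc4E2 cells expressing native full-length ER-alpha; inhibition of 0.1 nM (final) 17beta-estradiol-driven signal over 22 h is read by luminescence.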
# [13] = qHTS assay to identify small molecule HDAC inhibitors (AID 1259364);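 note: wild-type HCT-116 cells with endogenous class I/II HDAC activity; top concentration of the series differs between compounds; nearly all actives have a fitted effect of over 45% in size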
# Summary of the method: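 Quantitative high-throughput format: overnight-seeded HCT-116 cells got compounds for 2 hr at 37C; HDAC-Glo I/II reagent added, 30 min RT, luminescence measured.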
# [14] = qHTS assay to identify small molecule HDAC inhibitors - cell viability counter screen (AID 1259365)
# Summary of the method: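 HCT-116 (wild type), 1,500 cells/well, overnight 37C/5% CO2; compound in DMSO 2hr; CellTiter-Glo 30min RT; luminescence read.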
# [15] = qHTS assay to identify small molecule agonists of the sonic hedgehog signaling (Shh) pathway - cell viability counter screen (AID 1259366); note: nearly all actives have a fitted effect of over 50% in size; note: potency is the fitted concentration of half-maximal effect
# Summary of the method: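 CellTiter-Fluor fluorescence read-out, 1 hr at 37C, added after 23hr compound exposure. Cells: 3T3 Gli1-Luc, an NIH/3T3 clone with stably integrated Gli1-Luc reporter, plated 4hr before compound.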
# [16] = qHTS assay to identify small molecule agonists of the sonic hedgehog signaling (Shh) pathway (AID 1259368; calls by dose curve;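 note: NIH/3T3-derived 3T3Gli1-Luc cells carrying a stable Gli1-driven firefly luciferase reporter; series mostly up to about 92 µM; nearly all actives have a fitted effect of over 15% in size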)
# Summary of the method: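 Quantitative high-throughput format using a Gli1-driven firefly luciferase reporter line derived from NIH/3T3 cells. After a 24 hr compound treatment at 37 C and 5% CO2, luminescence reported Gli1 response element activity.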
# [17] = A CellTox Green Cytotoxicity Assay to monitor cytotoxicity in HEK293 cells - 32 hour (AID 1224881); note: nearly all actives have a fitted effect of over 40% in size
# Summary of the method: as §2
# [18] = molecular target: Androgen receptor (Homo sapiens) (UniProt P10275); assay: qHTS assay to identify small molecule antagonists of the androgen receptor (AR) signaling pathway using the MDA cell line in the presence of 0.5 nM R1881 (AID 1259243); note: nearly all actives have a fitted effect of over 50% in size; note: potency is the fitted concentration of half-maximal effect
# Summary of the method: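 Antagonist mode quantitative HTS in MDA-kb2 MMTV-luciferase cells, agonist R1881 at 0.5 nM final, 16 hr exposure at 37C and 0% CO2, luminescent detection.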
# [19] = qHTS assay to identify small molecule phospholipidosis (PLD) inducers (AID 1259344; active = well fitted curve in the direction sought with a large enough effect; an effect the other way counts as inactive or inconclusive)
# Summary of the method: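 Image-based: LipidTOX Red pit count/intensity per well and per cell; HepG2, 24 h compound at 37 C, PFA fixation, Hoechst counterstain.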
# [20] = qHTS assay to identify small molecule antagonists of the sonic hedgehog signaling (Shh) pathway - cell viability counter screen (AID 1259367); note: nearly all actives have a fitted effect of over 55% in size; note: potency is the fitted concentration of half-maximal effect
# Summary of the method: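 Tox21 library chemicals were tested on a Gli1-Luc NIH/3T3 clone (2,000 cells/well) stimulated by conditioned medium; viability was quantified as fluorescence from CellTiter-Fluor reagent added at 23 hr.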
# Chain of Estrogen receptor (Homo sapiens) (P03372 whole entry, looked up): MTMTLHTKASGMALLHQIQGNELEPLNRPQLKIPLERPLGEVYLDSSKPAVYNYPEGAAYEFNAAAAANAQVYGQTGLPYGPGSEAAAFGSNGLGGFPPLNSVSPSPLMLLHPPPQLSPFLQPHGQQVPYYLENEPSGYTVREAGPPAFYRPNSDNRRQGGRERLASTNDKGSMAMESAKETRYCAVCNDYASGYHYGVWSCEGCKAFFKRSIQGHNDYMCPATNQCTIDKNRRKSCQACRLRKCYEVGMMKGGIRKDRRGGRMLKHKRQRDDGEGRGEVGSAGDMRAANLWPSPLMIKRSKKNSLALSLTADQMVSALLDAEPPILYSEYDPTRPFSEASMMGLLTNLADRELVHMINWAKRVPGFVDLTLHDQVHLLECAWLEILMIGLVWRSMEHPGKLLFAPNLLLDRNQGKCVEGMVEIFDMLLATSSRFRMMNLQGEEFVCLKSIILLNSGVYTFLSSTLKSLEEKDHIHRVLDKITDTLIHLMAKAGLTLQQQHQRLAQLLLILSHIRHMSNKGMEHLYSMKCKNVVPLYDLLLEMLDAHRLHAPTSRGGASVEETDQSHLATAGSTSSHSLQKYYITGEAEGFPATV
# Chain of Androgen receptor (Homo sapiens) (P10275 whole entry, looked up): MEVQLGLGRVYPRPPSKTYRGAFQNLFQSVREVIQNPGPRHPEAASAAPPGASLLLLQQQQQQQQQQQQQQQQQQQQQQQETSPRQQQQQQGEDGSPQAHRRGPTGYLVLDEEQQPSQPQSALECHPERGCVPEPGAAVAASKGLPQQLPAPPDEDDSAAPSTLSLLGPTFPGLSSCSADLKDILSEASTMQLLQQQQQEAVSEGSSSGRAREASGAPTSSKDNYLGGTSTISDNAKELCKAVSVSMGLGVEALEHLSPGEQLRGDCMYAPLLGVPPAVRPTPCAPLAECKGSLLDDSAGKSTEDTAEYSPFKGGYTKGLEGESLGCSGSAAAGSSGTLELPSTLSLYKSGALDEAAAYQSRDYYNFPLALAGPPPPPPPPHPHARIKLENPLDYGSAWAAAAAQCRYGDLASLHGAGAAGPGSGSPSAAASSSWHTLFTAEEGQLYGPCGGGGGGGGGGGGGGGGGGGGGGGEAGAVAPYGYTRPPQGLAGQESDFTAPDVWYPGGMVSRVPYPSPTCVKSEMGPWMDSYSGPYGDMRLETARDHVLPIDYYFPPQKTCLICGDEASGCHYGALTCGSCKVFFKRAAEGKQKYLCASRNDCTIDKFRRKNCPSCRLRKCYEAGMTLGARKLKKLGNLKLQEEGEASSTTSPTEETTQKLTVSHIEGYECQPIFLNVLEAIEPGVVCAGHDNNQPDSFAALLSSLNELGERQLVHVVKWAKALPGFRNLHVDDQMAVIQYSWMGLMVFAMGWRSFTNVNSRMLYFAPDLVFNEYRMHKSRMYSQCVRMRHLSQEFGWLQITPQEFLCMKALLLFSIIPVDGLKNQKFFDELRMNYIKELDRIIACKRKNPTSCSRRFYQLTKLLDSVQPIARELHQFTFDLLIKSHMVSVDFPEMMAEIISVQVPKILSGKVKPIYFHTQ
compound,measurement,setting,value
O=[N+]([O-])c1cccc(Cl)c1Cl,Potency,[1],inactive
same,Potency,[2],inactive
same,Potency,[3],inactive
same,Potency,[4],inactive
same,Potency,[5],inactive
same,Potency,[6],inactive
same,Potency,[7],inactive
same,Potency,[8],inactive
same,Potency,[9],inactive
same,Potency,[10],inactive
same,Potency,[11],inactive
same,Potency,[12],inactive
same,Potency,[13],inactive
same,outcome,[14],inactive
same,Potency,[15],inactive
same,outcome,[16],inactive
c1ccc(OCc2ccc(CCCN3CCOCC3)cc2)cc1,Potency,[17],inactive
same,Potency,[3],inactive
same,Potency,[4],inactive
same,Potency,[7],inactive
same,Potency,[8],inactive
same,Potency,[11],inactive
same,Potency,[18],29.8 µM (active)
same,Potency,[19],inactive
same,outcome,[14],inactive
same,Potency,[15],inactive
same,Potency,[20],inactive
same,outcome,[16],inactive
CCCCOc1ccc(CC(=O)NO)cc1,Potency,[17],inactive
same,Potency,[1],inactive
same,Potency,[3],inactive
same,Potency,[4],inactive
same,Potency,[6],2.13 µM (active)
same,Potency,[7],inactive
same,Potency,[8],inactive
same,Potency,[9],inactive
same,Potency,[10],inactive
same,Potency,[11],inactive
same,Potency,[19],inactive
same,Potency,[13],inactive
same,outcome,[14],inactive
same,outcome,[16],inactive
COc1ccc(C(C)=O)cc1,Potency,[1],inactive
same,Potency,[2],inactive
same,Potency,[3],inactive
same,Potency,[4],inactive
same,Potency,[5],inactive
same,Potency,[6],inactive
same,Potency,[8],inactive
same,Potency,[9],inactive
same,Potency,[11],inactive
same,Potency,[18],inactive
same,Potency,[12],inactive
same,Potency,[13],inactive
same,outcome,[14],inactive
same,Potency,[15],inactive
same,Potency,[20],inactive
same,outcome,[16],inactive
CC(C)(C)C(=O)OCOP(=O)(COCCn1cnc2c(N)ncnc21)OCOC(=O)C(C)(C)C,Potency,[17],inactive
same,Potency,[1],inactive
same,Potency,[3],inactive
same,Potency,[4],inactive
same,Potency,[6],inactive
same,Potency,[7],inactive
same,Potency,[8],inactive
same,Potency,[9],inactive
same,Potency,[10],inactive
same,Potency,[11],inactive
same,Potency,[19],inactive
same,Potency,[13],inactive
same,outcome,[14],inactive
same,Potency,[15],10.6 µM (active)
same,Potency,[20],9.44 µM (active)
same,outcome,[16],inactive
O=S1(=O)c2cccc3cccc(c23)N1CCCN1CCN(c2ccc(F)cc2)CC1,Potency,[17],inactive
same,Potency,[2],inactive
same,Potency,[3],inactive
same,Potency,[4],inactive
same,Potency,[5],inactive
same,Potency,[6],inactive
same,Potency,[7],inactive
same,Potency,[8],inactive
same,Potency,[19],inactive
same,Potency,[13],inactive
same,Potency,[15],inactive
same,Potency,[20],inactive
same,outcome,[16],inactive
c1ccc(-c2nc[nH]c2-c2ccccc2)cc1,Potency,[17],inactive
same,Potency,[3],inactive
same,Potency,[4],inactive
same,Potency,[5],inactive
same,Potency,[6],inactive
same,Potency,[7],inactive
same,Potency,[8],inactive
same,Potency,[10],inactive
same,Potency,[11],inactive
same,Potency,[19],inactive
same,Potency,[13],inactive
same,outcome,[14],inactive
same,Potency,[15],inactive
same,Potency,[20],inactive
same,outcome,[16],inactive
CC1(C)CCC(C)(C)c2cc(NC(=O)c3ccc(C(=O)O)cc3)ccc21,Potency,[17],inactive
same,Potency,[2],inactive
same,Potency,[3],inactive
same,Potency,[4],inactive
same,Potency,[7],inactive
same,Potency,[8],inactive
same,Potency,[9],inactive
same,Potency,[10],inactive
same,Potency,[19],inactive
same,Potency,[13],inactive
same,outcome,[14],inactive
same,outcome,[16],inactive
NC[C@H]1O[C@H](O[C@H]2[C@H](O)[C@@H](O[C@H]3O[C@H](CO)[C@@H](O)[C@H](N)[C@H]3O)[C@H](N)C[C@@H]2N)[C@H](O)[C@@H](O)[C@@H]1O,cytotoxicity,[1],1.08% [at 6.97 µM]
same,cytotoxicity increase,[2],13.2% [at 6.97 µM]
same,cytotoxicity increase,[3],7.24% [at 6.97 µM]
same,"activity change, negative = cytotoxic",[4],2.6% [at 6.97 µM]
same,"activity change, negative = cytotoxicity",[5],13.6% [at 6.97 µM]
same,"activity change, negative = cytotoxicity",[6],2.67% [at 6.97 µM]
same,activity change,[7],"6.94% [at 6.97 µM, hits give high values]"
same,"activity change, negative = cytotoxicity",[8],17.3% [at 6.97 µM]
same,cytotoxicity increase,[9],21.1% [at 6.97 µM]
same,"viability change, negative = cytotoxic",[11],1.3% [at 8.39 µM]
same,Potency,[19],inactive
same,"activity change, negative = inhibition",[13],-0.959% [at 8.39 µM]
same,"activity change, negative = cytotoxicity",[14],2.31% [at 8.39 µM]
same,"viability change, negative = cytotoxic",[15],-24.3% [at 8.39 µM]
same,"viability change, negative = cytotoxic",[20],-30.1% [at 8.39 µM]
same,activity change,[16],1.6% [at 8.39 µM]
